# Test results: PubChem BioAssay (NCATS)
# Results filed as inconclusive are left out. Activity calls are given as the source filed them. Calls come from the whole dose curve.
# Assay: Primary qHTS for inhibitors of SARS-S pseudo-typed particle cell entry (AID 1479145); note: nearly all actives have a fitted effect of over 45% in size
# Conditions: SARS-S pseudotyped particle cell entry, luciferase reporter; series mostly up to 57.1 µM; activity change, negative = inhibition: at the top concentration
# % is set by controls: 0 for no effect and ±100 for the full control effect; potency is the fitted concentration of half-maximal effect.
SMILES,"activity change, negative = inhibition",outcome,Potency
COC(=O)[C@H]1[C@H]2C[C@@H]3c4[nH]c5cc(OC)ccc5c4CCN3C[C@H]2C[C@@H](OC(=O)c2cc(OC)c(OC)c(OC)c2)[C@@H]1OC,-27.6% (inactive),–,–
CCC[C@H](N[C@@H](C)C(=O)N1[C@H](C(=O)O)C[C@@H]2CCCC[C@@H]21)C(=O)OCC,–,inactive,–
CCCCc1oc2ccc(NS(C)(=O)=O)cc2c1C(=O)c1ccc(OCCCN(CCCC)CCCC)cc1,–,–,22.4 µM (active)
Oc1ccc(C2CNCCc3c2cc(O)c(O)c3Cl)cc1 (configuration not stated),–,inactive,–
O=C1c2cccc3c2[C@H](CCC3)CN1[C@@H]1CN2CCC1CC2,-23.3% (inactive),–,–
Cc1oncc1C(=O)Nc1ccc(C(F)(F)F)cc1,–,inactive,–
Nc1[nH]c(=O)ncc1F,-16.2% (inactive),–,–
CCOC(=O)N1CCC(=C2c3ccc(Cl)cc3CCc3cccnc32)CC1,-16.7% (inactive),–,–
O=c1c(O)c(-c2ccc(O)c(O)c2)oc2cc(O)cc(O)c12,-29.3% (inactive),–,–
O=C(c1ccc(OCCN2CCCCC2)cc1)c1c(-c2ccc(O)cc2)sc2cc(O)ccc12,–,–,20 µM (active)
Oc1ccc(Cl)cc1Cc1ccccc1,–,inactive,–
NNc1nncc2ccccc12,–,inactive [at 26.4 µM],–
Clc1ccc2c(c1)C(N1CCNCC1)=Nc1ccccc1O2,-35.5% (inactive),–,–
Cc1c(O)cccc1C(=O)N[C@@H](CSc1ccccc1)[C@H](O)CN1C[C@H]2CCCC[C@H]2C[C@H]1C(=O)NC(C)(C)C,–,inactive,–
CCN(CC)CCNC(=O)c1cc(Cl)c(N)cc1OC,–,inactive,–
CC(=O)N(O)CCCCCNC(=O)CCC(=O)N(O)CCCCCNC(=O)CCC(=O)N(O)CCCCCN,-18.1% (inactive),–,–
CNS(=O)(=O)Cc1ccc2[nH]cc(CCN(C)C)c2c1,0.287% (inactive),–,–
CO/N=C(\C(=O)N[C@@H]1C(=O)N2C(C(=O)O)=C(CSc3nc(=O)c(O)nn3C)CS[C@H]12)c1csc(N)n1,–,inactive,–
CCN(CC)CCCC(C)Nc1ccnc2cc(Cl)ccc12 (configuration not stated),-29% [at 26.4 µM] (inactive),–,–

SMILES,"activity change, negative = inhibition",outcome,Potency
NCCC(O)(P(=O)(O)O)P(=O)(O)O,–,inactive,–
Cc1cn([C@H]2C=C[C@@H](CO)O2)c(=O)[nH]c1=O,-22.9% (inactive),–,–
Cn1c(=O)c2c(ncn2CC(O)CO)n(C)c1=O (configuration not stated),–,inactive,–
CCCC(CCC)C(=O)O,–,inactive,–
Nc1nc(N)c2nc(-c3ccccc3)c(N)nc2n1,-8.42% (inactive),–,–
CN1C(=O)CC(C)(c2ccccc2)C1=O (configuration not stated),–,inactive,–
CC(C)C[C@H](NC(=O)[C@H](CCc1ccccc1)NC(=O)CN1CCOCC1)C(=O)N[C@@H](Cc1ccccc1)C(=O)N[C@@H](CC(C)C)C(=O)[C@@]1(C)CO1,–,–,1 µM (active)
NC(=O)N/N=C/c1ccc([N+](=O)[O-])o1,-5.55% (inactive),–,–
Cn1cnc([N+](=O)[O-])c1Sc1ncnc2nc[nH]c12,1.73% (inactive),–,–
CC(C)C[C@H](NC(=O)[C@H](Cc1ccccc1)NC(=O)c1cnccn1)B(O)O,-98.2% (inactive),–,–
CCCCNc1ccc(C(=O)OCCOCCOCCOCCOCCOCCOCCOCCOCCOC)cc1,-55.4% (inactive),–,–
COc1ccccc1Oc1c(NS(=O)(=O)c2ccc(C(C)(C)C)cc2)nc(-c2ncccn2)nc1OCCO,-34.8% (inactive),–,–
O[C@@H](c1cc(C(F)(F)F)nc2c(C(F)(F)F)cccc12)[C@H]1CCCCN1,-11.9% (inactive),–,–
Cc1ccc(NC(=O)c2ccc(CN3CCN(C)CC3)cc2)cc1Nc1nccc(-c2cccnc2)n1,–,–,12.6 µM (active)
CCCN1C[C@H](CSC)C[C@@H]2c3cccc4[nH]cc(c34)C[C@H]21,-13.4% (inactive),–,–
CC(=O)O[C@]1(C(C)=O)CC[C@H]2[C@@H]3C=C(C)C4=CC(=O)CC[C@]4(C)[C@H]3CC[C@@]21C,-15.4% (inactive),–,–
CC[C@@]1(O)C(=O)OCc2c1cc1n(c2=O)Cc2cc3c(CN(C)C)c(O)ccc3nc2-1,–,–,3.16 µM (active)
Cc1ccc(-c2cc(C(F)(F)F)nn2-c2ccc(S(N)(=O)=O)cc2)cc1,0.251% (inactive),–,–
